# Screening data deposited in PubChem BioAssay by National Center for Advancing Translational Sciences (NCATS).
# Methyltransferases: Primary Screen for Target Class Profiling of Small Molecule Inhibitors of Methyltransferases; AID 1745853, 2022; purified enzyme, MTase-Glo SAH luminescence; active compounds read low; 3.9% of 25,000 active; calls only at 40 µM; call rule not given here
#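 Each enzyme was reacted with SAM and its substrate, with compounds tested once at 40 uM; SAH formed was read by MTase-Glo luminescence.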
# Calls only; . = inactive; + = active, no number; ! = a repeat was not active. Many of the other results were omitted from the sample, so hits are more common in it than they were.
SMILES,Methyltransferases
Cc1ccccc1C1c2cccn2-c2ccccc2CN1C(=O)Nc1ccccc1 (stereo unspecified),.
Cc1ccccc1C1c2cccn2-c2ccccc2CN1C(=O)NC1CCCC1 (stereo unspecified),.
C1=C2CCCN[C@H]2[C@@H]2C[C@H]1[C@H]1CCCCN1C2,.
CC(C)C1c2cccn2-c2ccccc2CN1C(=O)Nc1ccccc1Br (stereo unspecified),.
Cc1ccc(Cl)cc1NC(=O)N1Cc2ccccc2-n2cccc2C1C (stereo unspecified),.
CCn1ccc(C(=O)N2[C@H]3CC[C@@H]2c2cnc(C)nc2C3)n1,.
Cc1ccc(C)c(NC(=O)N2Cc3ccccc3-n3cccc3C2c2cccc(Cl)c2)c1 (stereo unspecified),.
Cc1ccc(NC(=O)N2Cc3ccccc3-n3cccc3C2c2ccccc2Cl)c(C)c1 (stereo unspecified),.
N#Cc1ccc(N2CCN(C(=O)COc3ccc4[nH]cc(CCN)c4c3)CC2)cc1,+
C=CC(C)(C)c1[nH]c2cccc3c2c1C[C@@H]1[C@@H]3[C@@H](OC(C)=O)[C@H](C)CN1C,.
O=C(Nc1ccccc1Br)N1Cc2ccccc2-n2cccc2C1c1cccs1 (stereo unspecified),.
CN(C)c1ccc(C2c3cccn3-c3ccccc3CN2C(=O)Nc2ccc(Cl)cc2)cc1 (stereo unspecified),.
CN1Cc2c(ccc3c2OCO3)[C@@H]2[C@H]1c1cc3c(cc1C[C@@H]2O)OCO3,.
Cc1ccc(NC(=O)N2Cc3ccccc3-n3cccc3C2c2cccc(Cl)c2)c(Cl)c1 (stereo unspecified),.
Cc1nnc2n1-c1sc(CCc3ccc(CC(C)C)cc3)cc1C(c1ccccc1Cl)=NC2C (stereo unspecified),+
COc1cccc(CNC(=O)N2Cc3ccccc3-n3cccc3C2C)c1 (stereo unspecified),.
C[C@]12CC[C@H](O)CC1=CC[C@@H]1C2CC[C@]2(C)[C@@H](C3=CC(=O)OC3)CC[C@]12O (stereo partly specified),.
CCC(CC)c1cc([C@H]2CN3CC[C@H]2C[C@@H]3CNC(=O)C2CCC2)nc(-c2ccncc2)n1,.
C=C1C2(C)CC3C(C)(O)C4=CC(=O)OC(C)(C)C4=CCC3(C)C13C(=O)OC(C)C3(O)C2=O (stereo unspecified),.
CCN1C[C@]2(COC(=O)c3ccccc3N3C(=O)C[C@H](C)C3=O)CC[C@H](OC)[C@@]34[C@@H]5C[C@H]6[C@H](OC)[C@@H]5[C@](O)(C[C@@H]6OC)[C@](O)([C@@H](OC)[C@H]23)[C@@H]14,.
CCOC(=O)CNC(=O)N1Cc2ccccc2-n2cccc2C1c1cc(F)cc(F)c1 (stereo unspecified),.
CCCN(CCC)C1CCc2ccc(O)cc2C1 (stereo unspecified),+
FC(F)(F)CN1C2CCC1CN(c1nnc(Cl)c3ccccc13)C2,.
COc1cc2c(cc1Oc1ccccc1)NC(=O)C21CCN(c2nc(C)cnc2C)CC1,.
CN(N=O)c1cc(O)ccc1O,+
SMILES,Methyltransferases
CCOC(=O)CNC(=O)N1Cc2ccccc2-n2cccc2C1c1ccc(C)cc1 (stereo unspecified),.
Cc1cccc(C2c3cccn3-c3ccccc3CN2C(=O)Nc2cccc(Cl)c2C)c1 (stereo unspecified),.
CCCN(CCC)C1CCc2cccc(O)c2C1 (stereo unspecified),.
CC1c2cccn2-c2ccccc2CN1C(=O)Nc1ccccc1F (stereo unspecified),.
O=C(Nc1ccccc1F)N1Cc2ccccc2-n2cccc2C1c1ccccc1Cl (stereo unspecified),.
CCCCN1[C@@H]2CC[C@H]1CC(OC(c1ccc(F)cc1)c1ccc(F)cc1)C2 (stereo partly specified),+
CCCN1CCc2cccc3c2[C@H]1Cc1ccc(O)c(O)c1-3,+
Cn1nc(-c2ccc3ccccc3c2)cc1[C@H]1CN2CC[C@H]1C[C@@H]2CNC(=O)c1ccco1,.
CCC1c2cccn2-c2ccccc2CN1C(=O)Nc1cc(C(=O)OC)ccc1C(=O)OC (stereo unspecified),.
CN1CCOC[C@H]2CCNC[C@H]21,.
Cc1ccc(C2c3cccn3-c3ccccc3CN2C(=O)Nc2ccccc2)cc1 (stereo unspecified),.
COc1ccc2c(c[n+](C)c3c4cc5c(cc4ccc23)OCO5)c1OC,+
O[C@@H]1CNC2Cc3c([nH]c4ccccc34)C1C2 (stereo partly specified),.
[Cl-].[Cl][Pt].[NH2-].[NH2-].c1ccncc1,+
O=C(NCc1ccccc1)N1Cc2ccccc2-n2cccc2C1c1cc(F)cc(F)c1 (stereo unspecified),.
Cc1ccccc1NC(=O)N1Cc2ccccc2-n2cccc2C1c1ccccc1 (stereo unspecified),.
CCCN1CC[C@@H]2c3cc(O)ccc3CC[C@@H]21,+
CN(C)c1ccc(C2c3cccn3-c3ccccc3CN2C(=O)NC2CCCC2)cc1 (stereo unspecified),.
CCOc1ccc(C2c3cccn3-c3ccccc3CN2C(=O)Nc2cccc(C)c2C)cc1 (stereo unspecified),.
C=CC(C)(C)c1[nH]c2c(CC=C(C)C)cc(CC=C(C)C)cc2c1C[C@@H]1NC(=O)[C@H](C)NC1=O,.
O=C(C[C@@H]1NCCC[C@H]1O)Cn1cnc2ccccc2c1=O,.
Cc1nc(-c2ccccc2)cc([C@H]2CN3CC[C@H]2C[C@@H]3CNS(C)(=O)=O)n1,.
CN(C)c1nc2c(c(N3C[C@H]4CNC[C@@]4(C(=O)O)C3)n1)CCCC2,.
N#C/C(=C/c1ccc(O)c(O)c1)C(N)=S,+!
COc1ccc(NC(=O)N2Cc3ccccc3-n3cccc3C2c2ccc(N(C)C)cc2)cc1 (stereo unspecified),.
SMILES,Methyltransferases
COC(=O)CCNC(=O)N1Cc2ccccc2-n2cccc2C1c1cccs1 (stereo unspecified),.
CSc1cccc(NC(=O)N2Cc3ccccc3-n3cccc3C2C)c1 (stereo unspecified),.
Cc1ccc(C2c3cccn3-c3ccccc3CN2C(=O)NCCc2ccccc2)cc1 (stereo unspecified),.
CCCN1CCO[C@@H]2c3cc(O)ccc3OC[C@H]21,.
COc1ccccc1NC(=O)N1Cc2ccccc2-n2cccc2C1c1ccc(SC)cc1 (stereo unspecified),.
CC(=O)C1=C(O)[C@@H]2[C@H]3c4c[nH]c5cccc(c45)C[C@H]3C(C)(C)N2C1=O,+
CCOCCCNC(=O)N1Cc2ccccc2-n2cccc2C1c1cccc(C)c1 (stereo unspecified),.
